Compounds with a hit are over-represented: about 8% of the library has one in this group of screens.
SARS PLpro yeast: blocks SARS-CoV papain-like protease in a yeast assay; S. cerevisiae expressing SARS-CoV PLpro, growth rescue; AID 485353; hit rate 0.19% among 330,000; Potency, µM (doses to about 32.9 µM), without a hit: at the top dose activity, positive = growth rescue, usual class: activators; calls by dose curve; note: potency is the fitted concentration of half-maximal effect; 0% is about no effect; nearly all actives have a fitted effect of over 55% in size
FMDV antiviral: antivirals against foot and mouth disease virus | AID 1159524 | hit rate 1.2% among 410,000 | FMDV antiviral cell-based qHTS | Potency, µM (doses to about 57.9 µM), for the others: top-dose activity change, negative = inhibition, hits mostly inhibitors; calls by dose curve; tested in HEK293T cells; note: read-out not given here; potency is the fitted concentration of half-maximal effect; % is set by controls: 0 for no effect and ±100 for the full control effect; nearly all actives have a fitted effect of over 45% in size
HCMV inh: human cytomegalovirus inhibition | activity change, negative = inhibition, % at 57.5 µM | hit rate 4.5% among 410,000 | HFF cells, HCMV-luciferase reporter, 72 h; hits give low values | AID 1259415; in the data active = activity change below about -60%; inconclusive = no clear call, values can overlap the other calls; inactive = above about -39%; note: % is set by controls: 0 for no effect and ±100 for the full control effect
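After 16 h attachment at 37C, HFF cells received test compound and HCMV-luciferase (1 PFU/cell); reporter luminescence read 72 h later, data normalized against buffer-only and known inhibitor Salinomycin.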
MARV entry inh: blocks Marburg virus binding to or entry into cells. Marburg virus pseudotyped entry inhibition, cell reporter. Potency, µM (top dose mostly 37.8 µM), inactives show top-dose activity change, negative = inhibition, most hits filed as inhibitors. hit rate 1.8% among 300,000. AID 540276; calls by dose curve; tested in HEK293 cells; note: potency is the fitted concentration of half-maximal effect; % is set by controls: 0 for no effect and ±100 for the full control effect
Lassa entry inh: Lassa virus entry inhibition; Lassa virus pseudotype entry inhibition, cell reporter; Potency, µM (series often up to 37.9 µM), for the others: top-dose activity change, negative = inhibition, most hits filed as inhibitors; hit rate 1.2% among 300,000; calls by dose curve; tested in HEK293 cells; note: potency is the fitted concentration of half-maximal effect; % is set by controls: 0 for no effect and ±100 for the full control effect; nearly all actives have a fitted effect of over 50% in size
HCV inh: inhibitors of hepatitis C virus infection; Huh7.5.1 HCVcc-Cre infection, luciferase reporter, 44 h; Potency, µM (series often up to 41.8 µM), inactives show at the top dose activity change, negative = inhibition, actives largely listed as inhibitors; hit rate 3.4% among 340,000; AID 651820; active = well fitted inhibition curve with a large enough effect; inconclusive = small, poorly fitted or top-dose-only effect, or another doubt; inactive = no such curve, though single readings can be large or run the other way; note: potency is the fitted concentration of half-maximal effect; % is set by controls: 0 for no effect and ±100 for the full control effect
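A cell-based infection assay in which seeded cells (1,000 per well) receive test compound after 4 h, are inoculated with HCVcc-Cre at approximately 0.5 moi, and are incubated 44 h before luminescence detection.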
Starred values were filed as active, the others as inactive; ? = inconclusive; . = not tested or not shown; [ ] = another dose, or the depositor's remark.

SMILES | SARS PLpro yeast | FMDV antiviral | HCMV inh | MARV entry inh | Lassa entry inh | HCV inh
Cc1ccnc(NC(=O)c2ccc(C(=O)c3ccccc3)cc2)c1 | -15.1% | -39.4% | 5.3 | 6.31µM* | 2.24µM* | 5.3%
O=C(Nc1nc(-c2cc(F)ccc2F)cs1)C1=NN(c2ccccc2)C(=O)CC1 | -6.6% | -31.1% | 61.3 | -0.8% | ? | 2.5%
CCOc1ccc(CNC(=O)c2cc3oc4ccccc4c3n2C)cc1 | -5.1% | 4.6% | -83.2* | 3.98µM* | ? | -14.3%
COc1cccc(NC(=O)Nc2cccc(C)n2)c1 | -1.6% | 25.8% | 0.9 | 3.6%[46.1 µM] | ? | -24.2%
CN(CP(=O)(O)C(O)c1ccccc1)S(C)(=O)=O (stereo unspecified) | 20.6% | -3.5% | -88.0* | -2.2% | -1.2% | 13.8%
COc1ccc(-c2cc(C(=O)O)c3ccccc3n2)c(OC)c1 | 2.3% | -18.3% | 0.3 | 22.2%[46.1 µM] | 0.6% | 1.4%
O=C(NC1CCCC1)c1ccc(CSc2nc3cccnc3n2Cc2ccccc2F)cc1 | . | ? | 0.1 | . | -29.3%[46.1 µM] | .
CC1CCN(CCC(=O)Nc2ccc3c(c2)CCC3)CC1 | 5.7% | . | -80.4* | -26.2% | 2.8% | ?
COc1ccc(-c2n(CC(=O)OC3CC(C)CCC3C(C)C)c3ccccc3[n+]2C)cc1 (stereo unspecified) | 0.3% | 5.01µM* | 17.4 | ? | ? | 11.2µM*
Cc1ccsc1/C=N/N1CCN(c2ccccn2)CC1 | -1.7% | 8.1% | -71.3* | ? | 14.7%[46.1 µM] | -27.1%
CCN(CC)c1ccc(C(=C2C=CC(=[N+](CC)CC)C=C2)c2ccccc2)cc1 | . | 3.55µM* | -100.0* | ? | 0.562µM* | ?
CCn1nc(C)c(NC(=O)/C=C/c2ccc(OC)c(COc3ccc(Cl)cc3Br)c2)c1C | 14.8% | 0.0% | -63.9* | ? | ? | ?
COc1cc(S(=O)(=O)NCC2(N3CCCCC3)CCCCC2)ccc1NC(C)=O | 1.4% | -11.5% | -97.9* | ? | -0.6% | 25.8%
CCOC(=O)CCNC(=O)C1=CN2CCN(Cc3c(C)noc3C)C(=O)N=C2O1 | . | . | -3.6 | . | . | .
O=C(Nc1nc(-c2ccc3ccccc3c2)cs1)c1ccc(N2C(=O)CCC2=O)cc1 | 0.4% | ? | -70.7* | 0.4% | 5.0% | -25.3%
CCCNC(=O)N1CC(=O)N2[C@H](CO)[C@@H](c3ccc(Br)cc3)[C@@H]2C1 | . | . | 7.8 | . | . | .
CCn1cnc2cc(NCc3ccccc3Cl)ccc21 | -10.8% | 26.1% | -38.7 | 21.3% | 5.4% | -22.6%
COc1cccc(NC(=O)c2ccc3c(c2)CCCC3)c1 | -66.0% | -2.2% | 25.8 | . | . | 1.0%
COC(=O)C(NC(=O)c1ccccc1)c1ccccc1 (stereo unspecified) | 9.8% | 28.2% | 67.2 | 28.2% | -3.9% | 11.5%
Nc1ncnc(N)c1N=Nc1ccccc1 | -10.3% | -22.1% | -64.1* | 5.01µM* | ? | -28.0%
Cc1ccc(C(=O)Nc2ccc3c(c2)CCC3)cc1 | -2.0% | -20.4% | -74.4* | ? | 16.4µM* | -25.9%
COc1ccc(NC(=O)c2ccc(CN3CCN(c4ccccc4)CC3)cc2)cc1 | 8.4% | ? | -33.7 | ? | ? | -16.0%
COc1cccc(NC(=O)c2ccc(CN3CCN(c4ccccc4)CC3)cc2)c1 | -11.4% | ? | -67.3* | 5.8µM* | ? | 14.1µM*
O[C@H]1C[C@H](c2ccccc2)N(CC2CCCCC2)C[C@H]1n1cc(-c2ccc(F)cc2)nn1 | . | . | . | . | -34.9%[46.1 µM] | .
Fc1ccc(/C=N/N2CCN(Cc3ccccc3)CC2)cc1 | -2.5% | 32.1% | 1.7 | ? | 12.5% | 0.9%
SMILES | SARS PLpro yeast | FMDV antiviral | HCMV inh | MARV entry inh | Lassa entry inh | HCV inh
CCc1ccccc1NC(=O)c1cnc(N2CCCCC2)c2ccccc12 | . | 0.0% | -8.3 | . | -5.9%[46.1 µM] | .
O=C(Nc1cccc(Cl)c1)C1CCCN1S(=O)(=O)c1cccc2cccnc12 (stereo unspecified) | . | -7.5% | 14.0 | ? | . | .
CC(C)CNc1cc(N2CCCC2)ccc1[N+](=O)[O-] | -0.5% | . | -37.5 | -22.6% | -3.0% | 3.98µM*
Cc1cc(S(=O)(=O)Nc2ccc3oc4c(c3c2)CCCC4)ccc1Cl | . | 10.4% | ? | -0.1%[46.1 µM] | 0.4%[46.1 µM] | .
O=C(Nc1cccc(-c2cccc(Cl)c2)c1)C1CCN(Cc2ccccn2)CC1 | 0.0% | -20.0% | -74.3* | ? | 10µM* | 10µM*
CNC(=S)N/N=C/c1cc(C)n(-c2ccc(Cl)c(Cl)c2)c1C | -43.2% | 0.0% | -68.3* | ? | ? | ?
C/C(=N\NC(=O)c1ccc(CN2CCc3ccccc3C2)cc1)c1ccccc1O | 17.3% | 22.4µM* | -96.3* | ? | -28.8%[46.1 µM] | 5.62µM*
COc1cccc(C2C(C(=O)Nc3ccccc3)=C(C)Nc3nnnn32)c1OC (stereo unspecified) | . | -1.3% | -99.6* | . | -21.5%[46.1 µM] | .
C(=C\c1ccccc1)/CN1CCN(C(CCc2ccccc2)c2nnnn2-c2ccc3c(c2)OCCO3)CC1 (stereo unspecified) | . | -9.4% | -9.2 | . | . | .
COCc1ccc(CN2CCC(C(=O)Nc3cccc(-c4cccc(Cl)c4)c3)CC2)o1 | -3.2% | ? | 41.7 | ? | ? | 10µM*
CC(=O)c1cccc(NC(=O)c2ccc(CN3CCc4ccccc4C3)cc2)c1 | 27.3% | ? | -5.2 | . | . | 11.2µM*
CCCc1cc(NC(=O)COC(=O)c2ccc(O)cc2O)n(-c2ccccc2)n1 | 0.0% | ? | 0.0 | . | . | 11.2µM*
CC(=O)Nc1ccc2c(c1)CCc1ccccc1-2 | -4.7% | 32.3% | -9.3 | ? | -0.1%[46.1 µM] | -21.1%
Cc1ccsc1/C=N/Nc1ncc(Cl)cc1Cl | -11.1% | -38.3% | ? | -23.7% | ? | 12.6µM*
COc1cccc(CNC(=O)c2cc3oc4ccccc4c3n2C)c1OC | -0.8% | -0.6% | -34.8 | ? | 5.62µM* | ?
CCOc1ccc(C(=O)Nc2cc(C)ccn2)cc1 | -13.7% | -87.8% | -64.8* | ? | ? | -11.4%
CNc1cc(N2CCCC2)ccc1[N+](=O)[O-] | 1.8% | 21.1% | 9.9 | 5.7%[46.1 µM] | 0.2% | 25.1µM*
